Screens as filed in PubChem.
TDP1 cell CPT: growth inhibition of DT40 Tdp1-/-;hTDP1 cells with camptothecin (screen for TDP1 inhibitors) | chicken DT40 Tdp1-/-;hTDP1 cells + 20 nM CPT, ATP luminescence, 48 h | Potency, µM (doses to about 46.2 µM), most hits filed as inhibitors | 12% of 420,000 active | AID 686979; further: nearly all actives have a fitted effect of over 55% in size
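Chicken DT40 Tdp1-/- cells stably complemented with human TDP1 were seeded at 400 cells/well in medium containing 20 nM camptothecin, exposed to pin-transferred compounds, and grown at 37 °C for at least 48 hr. Viability was read as ATP luminescence.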
TDP1 block: blocks human tyrosyl-DNA phosphodiesterase 1. Q9NUW8. recombinant TDP1, AlphaScreen DNA substrate cleavage. Potency, µM (series often up to 130 µM), actives largely listed as inhibitors. 0.28% of 350,000 active; further: nearly all actives have a fitted effect of over 40% in size
Target sequence (Q9NUW8 whole entry, looked up): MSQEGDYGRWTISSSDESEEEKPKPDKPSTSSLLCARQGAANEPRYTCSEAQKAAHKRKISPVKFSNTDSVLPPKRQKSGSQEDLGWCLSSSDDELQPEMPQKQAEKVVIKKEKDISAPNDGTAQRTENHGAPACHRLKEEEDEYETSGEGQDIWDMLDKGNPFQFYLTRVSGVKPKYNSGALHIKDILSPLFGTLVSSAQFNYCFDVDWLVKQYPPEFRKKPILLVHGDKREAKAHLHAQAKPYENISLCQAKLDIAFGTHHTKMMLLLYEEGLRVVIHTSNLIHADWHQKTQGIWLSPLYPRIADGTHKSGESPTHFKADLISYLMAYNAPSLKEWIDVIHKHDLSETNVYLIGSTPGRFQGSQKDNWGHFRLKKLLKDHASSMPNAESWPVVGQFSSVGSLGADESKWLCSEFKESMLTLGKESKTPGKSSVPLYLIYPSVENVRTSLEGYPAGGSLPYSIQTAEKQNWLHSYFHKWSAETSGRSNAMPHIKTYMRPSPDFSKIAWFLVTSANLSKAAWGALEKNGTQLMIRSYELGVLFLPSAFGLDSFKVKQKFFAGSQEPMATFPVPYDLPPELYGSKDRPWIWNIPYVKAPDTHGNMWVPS
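Steps: enzyme plus compound, 15 min RT; add biotin/phosphotyrosine-FITC oligonucleotide (15 nM final), react 5 min; add donor/acceptor beads (10 ug/ml final), 10 min; read AlphaScreen. Tdp1 at 1 nM final.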
DT40 TDP1 no CPT: qHTS for Inhibitors of human tyrosyl-DNA phosphodiesterase 1 (TDP1): qHTS in cells in absence of CPT. DT40 Tdp1-/- hTDP1 cells, no CPT, ATP luminescence, 48 h. Potency, µM (highest dose often 46.2 µM), actives largely listed as inhibitors. 15% of 420,000 active; further: nearly all actives have a fitted effect of over 55% in size
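Compound effects on proliferation are scored in DT40 Tdp1-/-;hTDP1 cells in the absence of CPT. ATP levels (CellTiter-Glo luminescence) are recorded after a ≥48 hr, 37 °C incubation.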
KAT2A inh: blocks human GCN5L2 histone acetyltransferase; GCN5L2 HAT assay, ThioGlo1 CoA-SH fluorescence; 0.21% of 390,000 active; Q92830; Potency, µM (doses to about 58.9 µM), usual class: inhibitors
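Fluorescence readout, Ex340nm/Em540nm: ThioGlo1 (50uM final) reacts with free CoA thiol released as 20nM GCN5L2 acetylates H3(1-25) peptide (75uM) using acetyl-CoA (70uM). Compound and enzyme sat 15 min beforehand; 20 min room-temperature reaction.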
PLK1 PBD block: blocks phosphopeptide binding to human PLK1 polo-box domain | P53350 | Plk1 PBD binding of FITC phosphopeptide, fluorescence polarization | Potency, µM, actives largely listed as inhibitors | 2.8% of 360,000 active | AID 720504; further: series mostly up to about 57 µM; nearly all actives have a fitted effect of over 65% in size
VDR inhibitor: inhibitors of human vitamin D receptor; P11473; VDR-SRC2-3 peptide fluorescence polarization, 2 h; Potency, µM, most hits filed as inhibitors; 0.93% of 400,000 active
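Reagent solutions, kept cold and dark, are dispensed first; compounds are then pinned in at 23 nl, plates briefly spun, and incubated 2 h at ambient temperature. Inhibition of VDR–SRC2-3 peptide binding is read by fluorescence polarization.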
A number is an active result; [ ] = another dose, or the depositor's remark. In the library only some 18% were active in any assay of this set; here they are far more common. The call rests on the fitted dose curve; in most records, active means well fitted curve in the direction sought with a large enough effect; inconclusive means small, poorly fitted or top-dose-only effect, or another doubt; inactive means no such curve, though single readings can be large; an effect the other way counts as inactive or inconclusive.

`Cc1nc2ccc(C(=O)NCCCn3ccnc3)cn2c1N(C)C(=O)CCc1ccccc1` gave TDP1 cell CPT inactive, DT40 TDP1 no CPT inactive and PLK1 PBD block inactive.
For COc1ccc(NC(=O)CSC2=Nc3ccccc3C3=NC(Cc4ccccc4)C(=O)N23)cc1Cl (stereo not drawn) the results were TDP1 cell CPT 21µM, TDP1 block inactive, DT40 TDP1 no CPT inconclusive, KAT2A inh inactive and VDR inhibitor inactive.
Screening S=c1[nH]nc(-c2cccs2)n1/N=C/c1c(Cl)cccc1Cl returned TDP1 cell CPT inactive, TDP1 block inactive, DT40 TDP1 no CPT inactive, KAT2A inh inactive, PLK1 PBD block 6.7µM and VDR inhibitor inconclusive.
`O=C(Cn1c(-c2cccs2)cc2cc(Cl)ccc21)NCc1ccccc1` gave TDP1 cell CPT inconclusive, TDP1 block inactive, DT40 TDP1 no CPT inconclusive, KAT2A inh inactive and VDR inhibitor inactive.
Screening CC(C)c1nc2cc(C(=O)N3CCNC(=O)C3c3cccc(F)c3)ccc2o1 (stereo not drawn) returned TDP1 cell CPT inactive, TDP1 block inactive, DT40 TDP1 no CPT inactive, KAT2A inh inactive, PLK1 PBD block inactive and VDR inhibitor inactive.
`CCN(CC)C(=O)/C(=C\c1ccc(Br)cc1)NC(=O)c1ccccc1OC` gave TDP1 cell CPT inconclusive, TDP1 block inactive, DT40 TDP1 no CPT 15µM, KAT2A inh inactive, PLK1 PBD block inactive and VDR inhibitor inactive.
`CCCCN1C[C@H](C)[C@@H](CC(=O)NC)C1=O` gave TDP1 cell CPT inactive, DT40 TDP1 no CPT inactive and PLK1 PBD block inactive.
For CN1CCN(C(=S)c2ccc(-c3cccc([N+](=O)[O-])c3)o2)CC1 the results were TDP1 cell CPT inactive, TDP1 block inactive, DT40 TDP1 no CPT 23.1µM, KAT2A inh inactive, PLK1 PBD block inactive and VDR inhibitor inconclusive.
For Cc1cccc(-c2cc(C(=O)Nc3ccncc3)c3ccccc3n2)c1 the results were TDP1 cell CPT inconclusive, TDP1 block inactive, DT40 TDP1 no CPT inconclusive, KAT2A inh inconclusive, PLK1 PBD block inactive and VDR inhibitor inactive.
`CC(C)(C)c1ccc(C(=O)Nc2cc(-c3ccccc3)nn2-c2ccccc2)cc1` gave TDP1 cell CPT inactive, TDP1 block inactive, DT40 TDP1 no CPT inconclusive, KAT2A inh inactive and VDR inhibitor inactive.
`Fc1cccc(Cl)c1Cn1c(-c2cccs2)nc2ccccc21` gave TDP1 cell CPT inconclusive, TDP1 block inactive, DT40 TDP1 no CPT inconclusive, KAT2A inh inactive and VDR inhibitor inactive.
For COc1ccccc1N1CCN(C(=O)c2cccc(C(=O)N3CCN(c4ccccc4OC)CC3)c2)CC1 the results were TDP1 cell CPT inconclusive, DT40 TDP1 no CPT inconclusive, KAT2A inh inactive, PLK1 PBD block inactive and VDR inhibitor inactive.
For CCC(C)NCCOCCOc1ccc(Cl)c2ccccc12 (stereo not drawn) the results were TDP1 cell CPT 9.2µM, TDP1 block inactive, DT40 TDP1 no CPT 18.4µM, KAT2A inh inactive, PLK1 PBD block inactive and VDR inhibitor inactive.
CCc1nc2ccc(C(=O)Nc3cc(-c4ccccc4)ccc3OC)cn2c1N(C)CCCc1ccccc1 was read as TDP1 cell CPT inconclusive, DT40 TDP1 no CPT inconclusive and PLK1 PBD block inactive.
Clc1ccc(C#Cc2cccnc2)cc1 was read as TDP1 cell CPT inactive, TDP1 block inactive, DT40 TDP1 no CPT inactive, KAT2A inh inactive, PLK1 PBD block inactive and VDR inhibitor inactive.
CCOC(=O)c1c(C)[nH]c(C)c1C(=O)COC(=O)c1ccc(Cl)nc1 was read as TDP1 cell CPT inactive, TDP1 block inactive, DT40 TDP1 no CPT inactive, KAT2A inh inactive, PLK1 PBD block inactive and VDR inhibitor inactive.
Screening Cc1ccccc1C(=O)/C(C#N)=N/Nc1c(C)n(C)n(-c2ccccc2)c1=O returned TDP1 cell CPT 4.6µM, TDP1 block inactive, DT40 TDP1 no CPT 3.7µM, KAT2A inh inactive, PLK1 PBD block inactive and VDR inhibitor inactive.
COc1ccc(OC)c(NC(=O)Cc2nn(C)c(=O)c3ccccc23)c1 was read as TDP1 cell CPT 16µM, TDP1 block inactive, DT40 TDP1 no CPT 16µM, KAT2A inh inactive, PLK1 PBD block inactive and VDR inhibitor inactive.
COc1ccc(CCNCCC(c2ccccc2)c2ccccc2)cc1OC was read as TDP1 cell CPT 18µM, DT40 TDP1 no CPT 18µM and PLK1 PBD block inactive.
`CCOC(=O)N1CCC2(CC1)OC(=O)C(C)=C2C(=O)NCc1cccc(F)c1` gave TDP1 cell CPT inactive, TDP1 block inactive, DT40 TDP1 no CPT inconclusive, KAT2A inh inactive and VDR inhibitor inactive.
Screening Cc1ccc(C(=O)Nc2ccccc2N2CCCCC2)o1 returned TDP1 cell CPT 26µM, TDP1 block inactive, DT40 TDP1 no CPT inconclusive, KAT2A inh inactive, PLK1 PBD block inactive and VDR inhibitor inactive.
For O=C(CSc1ncc2c(n1)-c1ccc(Cl)cc1N(Cc1ccccc1)S2(=O)=O)Nc1ccc(F)c(F)c1 the results were TDP1 cell CPT 23µM, TDP1 block inactive, DT40 TDP1 no CPT 18µM, KAT2A inh inactive and VDR inhibitor inactive.
For CC(NCCOCCOc1ccccc1)c1ccccc1 (stereo not drawn) the results were TDP1 cell CPT inactive, TDP1 block inactive, DT40 TDP1 no CPT inconclusive, KAT2A inh inactive, PLK1 PBD block inactive and VDR inhibitor inactive.
Screening O=[N+]([O-])c1ccc(Cl)c(S(=O)(=O)Nc2cccc(-c3ccc(N4CCCC4)nn3)c2)c1 returned TDP1 cell CPT inactive, TDP1 block inactive, DT40 TDP1 no CPT inactive, KAT2A inh inactive, PLK1 PBD block inactive and VDR inhibitor inactive.
Screening CCN(CC)C(=O)C1CCCN(c2ccc([N+](=O)[O-])cc2/C=N/NC(=O)c2cccc([N+](=O)[O-])c2)C1 (stereo not drawn) returned TDP1 cell CPT 21µM, TDP1 block inactive, DT40 TDP1 no CPT inconclusive, KAT2A inh inactive, PLK1 PBD block inactive and VDR inhibitor inactive.
`Cc1c(C(=O)N(Cc2ccccc2F)C2CCS(=O)(=O)C2)oc2ccc(F)cc12` (stereo not drawn) gave TDP1 cell CPT 16.4µM, TDP1 block inactive, DT40 TDP1 no CPT 20.6µM, KAT2A inh inactive and VDR inhibitor inactive.
CCNC(=O)NCCCOc1cccc(CN2CCCCC2)c1 was read as TDP1 cell CPT inactive and DT40 TDP1 no CPT inactive.
O=[N+]([O-])c1ccc(Sc2ncccn2)c([N+](=O)[O-])c1 was read as TDP1 cell CPT 0.82µM, TDP1 block inactive, DT40 TDP1 no CPT 0.92µM, KAT2A inh inactive, PLK1 PBD block inactive and VDR inhibitor inactive.
COC(=O)Cn1c(SCCOc2ccccc2Cl)nc2ccccc21 was read as TDP1 cell CPT inactive, TDP1 block inactive, DT40 TDP1 no CPT inconclusive, KAT2A inh inactive and VDR inhibitor inactive.
